Measured values taken from PubChem BioAssay (Tox21).
Records with an inconclusive call do not appear. Entries that show only a call come without a potency. Activity calls are given as the source filed them. Calls come from the whole dose curve; as a rule, active = well fitted cell-killing curve with a large enough effect in the repeat runs; inconclusive = weak or mixed curves, or effect the other way; inactive = flat fitted curve, though single readings scatter.

Assay: qHTS assay to identify small molecule antagonists of the retinoid acid receptor (RAR) signaling pathway - cell viability counter screen (AID 1159551); note: nearly all actives have a fitted effect of over 35% in size
Settings: C3RL4 cells viability, ATP luminescence (CellTiter-Glo), 6 h; series mostly up to 92.4 µM
Description: U.S. Tox21 Program National Center for Advancing Translational Sciences [NCATS] NIH Chemical Genomics Center [NCGC] U.S. Environmental Protection Agency [EPA] National Institutes of Environmental Health Sciences [NIEHS] National Toxicology Program [NTP] U.S. Food and Drug Administration [FDA] Tox21 Assay Overview: All-trans Retinoic acid (atRA) is the potent natural metabolite of retinol and plays an important role in normal embryonic development and maintenance of cellular phenotype in adult animals. atRA is the activating ligand for the retinoic acid receptors (RARs) which form heterodimers with retinoid X receptors (RXRs) on the retinoic acid response element (RARE). Through activation of the RAR/RXRs nuclear receptors, atRA regulates the transcription of a large number of protein-coding genes and regulatory RNAs. Intracellular levels of atRA are controlled by the retinol signaling pathway (RSP) that regulates the biosynthesis and catabolism of atRA to maintain physiological levels. Chemicals that interfere with the RSP can cause abnormal intracellular levels of atRA and therefore are potential developmental toxicants. To assess compounds for the potential adverse effect on embryonic development through interfering with retinol signaling, a cell-based RARE luciferase reporter gene assay was used. C3RL4 cell line (OARSA/CFSAN/FDA, Laurel, MD) was used to screen Tox21 10K compound library for identifying inhibitors of the RSP. Also cytotoxicity was assessed by determining the viability of cells based on the quantitation of ATP.
Tox21 Assay Protocol Summary: C3RL4 cells were seeded at 1,000/well in 4 uL of assay medium into white solid 1,536-well tissue culture plates (Greiner Bio-One North America Inc. Monroe, NC) using a Multidrop Combi (Thermo Scientific, Waltham, MA) dispenser. After incubation at 37 C and 5% CO2 for an overnight, 23 nL of compounds dissolved in DMSO, positive control or DMSO only were transferred by a Pintool station (Kalypsys, San Diego, CA). One ul of 1 uM (final concentration) of Retinol was added right after the compound addition by using a Flying Reagent Dispenser (FRD) (Aurora Discovery, San Diego, CA). After 6 hr incubation at 37 C and 5% CO2, 5 uL of CellTiter-Glo reagent (Promega Corporation, Madison, WI) was added to each assay plate using an FRD. Luminescence was quantified on a ViewLux plate reader (PerkinElmer, Waltham, MA) after 30 min incubation at room temperature.

Row | SMILES | Potency
1 | O=c1n(CCCN2CCN(c3cccc(Cl)c3)CC2)nc2ccccn12 | inactive
2 | N[C@@H](Cc1cc(I)c(Oc2ccc(O)c(I)c2)c(I)c1)C(=O)O | inactive
3 | CCCCCCCCO | inactive
4 | CCCCC(CC)COC(=O)c1ccc(C(=O)OCC(CC)CCCC)cc1 (stereo not given) | inactive
5 | CCc1cccc(O)c1 | inactive
6 | OCC(O)CS (stereo not given) | inactive
7 | COc1ccc2cc3[n+](cc2c1OC)CCc1cc2c(cc1-3)OCO2 | inactive
8 | COCN(COC)c1nc(N(COC)COC)nc(N(COC)COC)n1 | inactive
9 | C=CC(=O)NCOCCCC | inactive
10 | OCCOCCOCCOCCOCCO | inactive
11 | Cc1ccc(C(C)C)cc1 | inactive
12 | NC(N)=S | inactive
13 | COc1ccc(N)c(OC)c1 | inactive
14 | CCN(CC)CCNC(=O)c1ccc(N)cc1 | inactive
15 | CC/C=C(\C(=O)N[C@@H]1C(=O)N2C(C(=O)OCOC(=O)C(C)(C)C)=C(COC(N)=O)CS[C@H]12)c1csc(N)n1 | inactive
16 | CCCCCCCCCCCCCC(=O)O | inactive
17 | CCCCCNCCCCC | inactive
18 | O=C(O)C1=NN(c2ccc(S(=O)(=O)O)cc2)C(=O)C1 | inactive
19 | CCn1cc(C(=O)O)c(=O)c2cc3c(cc21)OCO3 | inactive
20 | CC(=O)OC(C)(C)C1CC=C(C)CC1 (stereo not given) | inactive

Row | SMILES | Potency
21 | Cc1ccncc1 | inactive
22 | CC(CN1c2ccccc2Sc2ccccc21)N(C)C (stereo not given) | inactive
23 | CC(=O)OC[C@H]1O[C@@](COC(C)=O)(O[C@H]2O[C@H](COC(C)=O)[C@@H](OC(C)=O)[C@H](OC(C)=O)[C@H]2OC(C)=O)[C@@H](OC(C)=O)[C@@H]1OC(C)=O | inactive
24 | CC1(C)[C@@H](O[C@H]2O[C@H](C(=O)O)[C@@H](O)[C@H](O)[C@H]2O[C@@H]2O[C@H](C(=O)O)[C@@H](O)[C@H](O)[C@H]2O)CC[C@]2(C)[C@H]3C(=O)C=C4[C@@H]5C[C@@](C)(C(=O)O)CC[C@]5(C)CC[C@@]4(C)[C@]3(C)CC[C@@H]12 | inactive
25 | Cc1ncc(CO)c(CO)c1O | inactive
26 | O=C(O)Cc1c[nH]c2ccccc12 | inactive
27 | COC(=O)CCCCC(=O)OC | inactive
28 | Cc1ccccc1Cl | inactive
29 | Cc1nnc(NS(=O)(=O)c2ccc(N)cc2)s1 | inactive
30 | Cc1cc(C)cc(O)c1 | inactive
31 | O=C1O[C@H]([C@H](O)CO)C(O)=C1O | inactive
32 | C[Si](C)(C)N[Si](C)(C)C | inactive
33 | COc1c2ccoc2cc2oc(=O)ccc12 | inactive
34 | C=C(CC(=O)O)C(=O)O | inactive
35 | NC(=O)NC(N)=O | inactive
36 | Cc1ccc(C)c(S(=O)(=O)O)c1 | inactive
37 | O=C(NCC1CCCCN1)c1cc(OCC(F)(F)F)ccc1OCC(F)(F)F (stereo not given) | inactive
38 | NC1CCCCC1N (stereo not given) | inactive
39 | Nc1cccc(C(F)(F)F)c1 | inactive
40 | CCCCCCC(=O)O | inactive
